# Measured values published in PubChem BioAssay.
# A number with no mark means an inactive call. For some assays here: Results with a measured potency or affinity are listed apart. Calls of active or inactive are those of the source. Unless noted, the rule behind the calls is not given here.
# What was measured:
# [1] = antimalarial activity against Dd2 strain (AID 2302;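 active = growth inhibition above 50% at the single 2 µM test dose, taken to imply half-maximal potency below 2 µM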;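 note: 0% = DMSO untreated growth and 100% = chloroquine plus artemisinin killed control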); conditions: P. falciparum Dd2 in RBCs, LDH growth readout, 72 h; at 2 µM; active compounds read high
# [2] = human hepatoma cell viability loss – ATP luminescence, cytotoxicity control for P. falciparum antimalarial project, primary screen (AID 2303;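 active = inhibition above 50%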;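 note: 0% = DMSO wells and 100% = digitonin-killed cells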); conditions: HepG2 viability, 24-48 h, at 10 µM, active compounds read high
# [3] = target: L-lactate dehydrogenase (Plasmodium falciparum (isolate CDC / Honduras)) (UniProt Q27743); assay: PfLDH activity inhibition – cell lysate, 3D7 strain, counter-screen for P. falciparum growth inhibition project (AID 2304);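 note: 0% = vehicle and 100% = reference inhibitor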; conditions: P. falciparum 3D7 crude extract, LDH APAD/NBT absorbance; at 2 µM; active compounds read high
# [4] = inhibition of 3D7 malaria parasite growth – strain 3D7 (AID 2306);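 note: 0% = DMSO wells and 100% = chloroquine plus artemisinin control wells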; conditions: P. falciparum 3D7 erythrocytic growth, LDH absorbance, 72 h; at 2 µM; active compounds read high
# [5] = target: Calcium-dependent protein kinase 1 (Plasmodium falciparum (isolate 3D7)) (UniProt P62344); assay: PfCDPK1 kinase inhibitors, biochemical, TCAMS library (AID 1159585; cut-off not given, nearly all actives have IC50 up to about 0.98 µM;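 note: inhibitors leave more ATP so luminescence rises with inhibition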); conditions: recombinant PfCDPK1, Kinase-Glo ATP depletion luminescence
# [6] = target: Plasmodium falciparum protein kinase 6 (PK6, PF3D7_1337100) (UniProt Q8IDW1); assay: PfPK6 kinase inhibitors, biochemical, TCAMS library (AID 1159586); conditions: recombinant PfPK6, Kinase-Glo ATP depletion luminescence
# [7] = target: Protein kinase 7 (PK7), Plasmodium falciparum 3D7 (PF3D7_0213400) (UniProt Q7YTF7); assay: inhibition of Plasmodium PK7 catalytic activity – biochemical, TCAMS antimalarial set, Kinase-Glo luminescence (AID 1159587); conditions: recombinant PfPK7, Kinase-Glo ATP depletion luminescence
# [8] = target: Calcium-dependent protein kinase 4 (Plasmodium falciparum (isolate 3D7)) (UniProt Q8IBS5); assay: PfCDPK4 kinase inhibitors, biochemical, TCAMS library (AID 1159588; cut-off not given, nearly all actives have IC50 up to about 0.91 µM); conditions: recombinant PfCDPK4, Kinase-Glo ATP depletion luminescence
# Calcium-dependent protein kinase 4 (Plasmodium falciparum (isolate 3D7)), sequence (Q8IBS5 whole entry, looked up): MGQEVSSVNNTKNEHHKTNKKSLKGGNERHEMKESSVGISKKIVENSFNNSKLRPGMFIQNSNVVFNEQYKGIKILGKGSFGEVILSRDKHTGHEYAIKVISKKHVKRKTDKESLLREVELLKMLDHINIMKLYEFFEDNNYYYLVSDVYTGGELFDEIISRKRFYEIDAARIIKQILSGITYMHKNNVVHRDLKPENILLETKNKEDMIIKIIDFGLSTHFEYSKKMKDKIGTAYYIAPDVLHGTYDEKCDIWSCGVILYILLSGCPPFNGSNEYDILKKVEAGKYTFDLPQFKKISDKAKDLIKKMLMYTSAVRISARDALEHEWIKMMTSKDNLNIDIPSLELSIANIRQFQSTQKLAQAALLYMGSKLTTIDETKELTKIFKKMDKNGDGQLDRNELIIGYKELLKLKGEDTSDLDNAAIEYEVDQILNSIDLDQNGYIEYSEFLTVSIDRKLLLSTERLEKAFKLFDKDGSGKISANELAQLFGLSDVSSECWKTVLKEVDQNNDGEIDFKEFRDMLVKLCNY
# L-lactate dehydrogenase (Plasmodium falciparum (isolate CDC / Honduras)), sequence (Q27743 whole entry, looked up): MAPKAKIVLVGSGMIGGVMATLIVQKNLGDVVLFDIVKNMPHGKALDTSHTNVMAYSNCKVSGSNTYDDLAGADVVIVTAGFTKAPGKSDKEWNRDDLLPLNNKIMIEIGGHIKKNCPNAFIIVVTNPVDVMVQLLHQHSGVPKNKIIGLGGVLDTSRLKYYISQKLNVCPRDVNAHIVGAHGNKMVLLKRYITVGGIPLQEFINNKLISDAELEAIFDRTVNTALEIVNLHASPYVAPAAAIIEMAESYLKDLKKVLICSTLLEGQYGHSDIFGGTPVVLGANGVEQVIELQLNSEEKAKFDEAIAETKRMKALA
# Calcium-dependent protein kinase 1 (Plasmodium falciparum (isolate 3D7)), sequence (P62344 whole entry, looked up): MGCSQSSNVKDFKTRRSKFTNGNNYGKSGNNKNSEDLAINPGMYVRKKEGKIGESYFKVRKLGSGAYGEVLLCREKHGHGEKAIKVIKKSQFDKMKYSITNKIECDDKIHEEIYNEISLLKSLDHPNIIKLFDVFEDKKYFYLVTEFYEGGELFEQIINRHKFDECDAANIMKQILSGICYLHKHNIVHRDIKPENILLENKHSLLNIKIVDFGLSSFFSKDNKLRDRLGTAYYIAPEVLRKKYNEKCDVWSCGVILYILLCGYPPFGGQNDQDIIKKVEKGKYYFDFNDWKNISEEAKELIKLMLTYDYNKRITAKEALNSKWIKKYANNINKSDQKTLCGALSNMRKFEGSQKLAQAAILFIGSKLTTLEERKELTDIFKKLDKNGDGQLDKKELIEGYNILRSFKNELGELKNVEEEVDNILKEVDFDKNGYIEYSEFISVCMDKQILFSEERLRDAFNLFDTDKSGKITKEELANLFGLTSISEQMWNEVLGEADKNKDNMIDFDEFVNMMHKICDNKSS
# Plasmodium falciparum protein kinase 6 (PK6, PF3D7_1337100), sequence (Q8IDW1 1-305): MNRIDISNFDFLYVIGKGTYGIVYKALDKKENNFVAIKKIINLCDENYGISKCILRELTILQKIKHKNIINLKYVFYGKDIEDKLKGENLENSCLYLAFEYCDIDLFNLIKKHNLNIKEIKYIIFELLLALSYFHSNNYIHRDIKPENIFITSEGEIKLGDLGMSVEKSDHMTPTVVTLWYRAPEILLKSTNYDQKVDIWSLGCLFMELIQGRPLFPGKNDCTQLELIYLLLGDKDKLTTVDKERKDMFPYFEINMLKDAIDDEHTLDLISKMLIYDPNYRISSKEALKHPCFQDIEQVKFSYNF
# Protein kinase 7 (PK7), Plasmodium falciparum 3D7 (PF3D7_0213400), sequence (Q7YTF7 1-343): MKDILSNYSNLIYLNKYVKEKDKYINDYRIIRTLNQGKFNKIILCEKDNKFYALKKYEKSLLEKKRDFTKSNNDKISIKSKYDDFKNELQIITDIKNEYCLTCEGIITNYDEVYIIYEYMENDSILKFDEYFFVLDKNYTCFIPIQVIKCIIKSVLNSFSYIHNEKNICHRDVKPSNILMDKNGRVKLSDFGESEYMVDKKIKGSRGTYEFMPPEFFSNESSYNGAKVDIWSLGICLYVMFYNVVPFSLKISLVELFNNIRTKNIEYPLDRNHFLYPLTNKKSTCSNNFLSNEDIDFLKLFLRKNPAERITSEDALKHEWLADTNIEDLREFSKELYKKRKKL
SMILES,growth inhibition [1],inhibition [2],inhibition [3],growth inhibition [4],outcome [5],outcome [6],outcome [7],outcome [8]
CN1CCC(N2CCN(Cc3cccc(-c4ccc(-c5nc6ccccc6[nH]5)cc4)c3)CC2)CC1,99% (active),56% (active),-7%,100% (active),inactive,inactive,inactive,inactive
CN1CCC(N2CCN(CCOc3cc(NC(=O)/C=C/c4ccccc4Cl)ccc3Br)CC2)CC1,99% (active),36%,-1%,101% (active),inactive,inactive,inactive,inactive
O=C(Nc1ccc(SC(F)(F)F)cc1)Nc1ccc(Cl)c(Cl)c1,99% (active),15%,4%,98% (active),inactive,inactive,inactive,inactive
NC(N)=Nc1cccc(NC(=O)Nc2cccc(N=C(N)N)c2)c1,71% (active),-7%,7%,87% (active),inactive,inactive,inactive,inactive
CCc1cc2c(cc1OCCN(C)C)N(C(=O)Nc1ccc(-c3ccncc3)c(Cl)c1)CC2,7%,18%,-1%,95% (active),inactive,inactive,inactive,inactive
Cc1cccc(-c2nn(-c3ccccc3)c3[nH]c(=O)c(CN4CCSCC4)cc23)c1,98% (active),-3%,0%,98% (active),inactive,inactive,inactive,inactive
O=[N+]([O-])c1cccc(NC(=S)N2CCCN(Cc3ccc(Cl)cc3Cl)CC2)c1,50% (active),3%,4%,94% (active),inactive,inactive,inactive,inactive
COCc1ccccc1C(=O)NCCOc1cc(C)cc(C)c1,95% (active),26%,5%,96% (active),inactive,inactive,inactive,inactive
COc1ccc(-c2ccccc2OCCCNc2nc(NCCc3ccc(O)cc3)nc(N3CCNCC3)n2)cc1,3%,36%,-1%,99% (active),inactive,inactive,inactive,inactive
COCCn1ccc2c3c(N)nc(N)nc3ccc21,29%,43%,-2%,93% (active),inactive,inactive,inactive,inactive
CN1CCCc2ccc(NC(=O)c3cnc(-c4ccccc4)cn3)cc21,82% (active),24%,2%,87% (active),inactive,inactive,inactive,inactive
CNCc1ccc(CN(C)c2nc(N)c3cc(OC)c(OC)cc3n2)cc1,3%,12%,5%,96% (active),inactive,inactive,inactive,inactive
COCCN(C)CCCOc1cc2c(cc1OC)ncn2-c1cc(OCc2ccccc2C(F)(F)F)c(C(N)=O)s1,49%,24%,2%,98% (active),inactive,inactive,inactive,inactive
COc1ccccc1C1CC(c2ccc(Br)cc2)=NN1C(=O)c1ccccc1 (configuration not stated),59% (active),12%,-6%,85% (active),inactive,inactive,inactive,inactive
Cc1cccc2[nH]c(-c3cccc(-c4cccc(NC(=O)c5cccnc5)c4)c3)nc12,56% (active),28%,-5%,101% (active),inactive,inactive,inactive,inactive
Oc1ccc(CCNc2nc(NCCOc3ccccc3-c3ccccc3)nc(N3CCNCC3)n2)cc1,17%,22%,-1%,93% (active),inactive,inactive,inactive,inactive
CCCCCN1CCC(NS(=O)(=O)c2cccc(C(=O)Nc3ccc(C(F)(F)F)cc3)c2)C1 (configuration not stated),5%,45%,-3%,95% (active),inactive,inactive,inactive,inactive
CCCC1N=C(N)N=C(N)N1c1ccc(Cl)cc1 (configuration not stated),-2%,14%,5%,96% (active),inactive,inactive,inactive,inactive
COc1cc(Nc2nccc(N3CCC(NC(=O)Nc4ccc5c(c4)OCO5)C3)n2)cc(OC)c1OC (configuration not stated),74% (active),9%,-1%,96% (active),inactive,inactive,inactive,inactive
